Here are results for 20 molecules from PubChem BioAssay (EPA / NIEHS).

Assay [1] deals with PGR (gene 5241) (UniProt P06401). In words: TOX21_PR_LUC_Followup_Antagonist: Tox21 HEK293 Progesterone Receptor (PR) Antagonism Luciferase Follow-Up Assay (AID 2283938).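 Further: curve fitted upward as signal gain over DMSO baseline despite antagonist label.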 In outline:
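Luciferase reporter in HEK293-PR-A-luc cells: 16 h compound treatment at 37C, ONE-Glo luminescence detection, DMSO as negative control and baseline.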

Assay [2] in a line: TOX21_PR_LUC_Followup_Antagonist_viability: Viability Assessment in the Tox21 HEK293 Progesterone Receptor (PR) Antagonism Luciferase Follow-Up Assay (AID 2283940). In outline:
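Read-out: CellTiter-Glo ATP luminescence, loss of signal taken as reduced viability. Cells: HEK293-PR-A-luc, 3,000/well, 5 h settling, then 16 h compound exposure at 37C, 0% CO2.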

Assay [3] is described as follows: TOX21_PR_LUC_Followup_Agonist_viability: Viability Assessment in the Tox21 HEK293 Progesterone Receptor (PR) Agonism Luciferase Follow-Up Assay (AID 2283941).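 Further: loss of signal means cytotoxicity so actives lower viability.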 In outline:
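Cytotoxicity counter-screen: ATP content by CellTiter-Glo luminescence, loss of signal = reduced viability. HEK293-PR-A-luc, 3,000 cells/well, compound exposure 16 h, 37C.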

For assay [4], the target named is Nucleoli Translocation, AR (gene 367) (UniProt P10275). In words: UPITT_HCI_U2OS_AR_TIF2_Nucleoli_Antagonist: University of Pittsburgh U2OS Androgen Receptor-Transcriptional Intermediary Factor 2 (AR-TIF2) Antagonism High Content Imaging Assay for Nucleoli Translocation (AID 2283997). The gist of the method: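 An antagonist-mode imaging screen: engineered U2OS (AR-RFP, TIF2-GFP) exposed to 20 uM compound, 0.2% DMSO. Activity reflects nucleolar red fluorescence change relative to DHT baseline.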

For assay [5] the target is unchanged. Briefly: UPITT_HCI_U2OS_AR_TIF2_Nucleoli_Agonist: University of Pittsburgh U2OS Androgen Receptor-Transcriptional Intermediary Factor 2 (AR-TIF2) Agonism High Content Imaging Assay for Nucleoli Translocation (AID 2283998). In outline:
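High-content images quantify nucleolar accumulation of RFP-fused AR in cells also expressing GFP-TIF2; the endpoint is fitted as signal gain versus DMSO controls across final concentrations of 0.195 to 50 uM.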

The target in assay [6] is Ratio of Nucleoli Translocation and Cytoplasm, AR (gene 367) (UniProt P10275). Briefly: UPITT_HCI_U2OS_AR_TIF2_Nucleoli_Cytoplasm_Ratio_Agonist: University of Pittsburgh U2OS Androgen Receptor-Transcriptional Intermediary Factor 2 (AR-TIF2) Agonism High Content Imaging Assay for Ratio of Nucleoli Translocation and Cytoplasm (AID 2284000).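 Further: hits raise the red nucleolar to cytoplasm ratio above vehicle.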 In outline:
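Primary screen at 20 uM final (0.2% DMSO), then triplicate confirmation and dose-response from 0.195 to 50 uM final (0.5% DMSO). Cells: U2OS with AR-RFP and TIF2-GFP. Endpoint is the nucleoli/cytoplasm red-fluorescence ratio, gain-of-signal vs DMSO.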

Assay [7] has the same target. In words: UPITT_HCI_U2OS_AR_TIF2_Nucleoli_Cytoplasm_Ratio_Antagonist: University of Pittsburgh U2OS Androgen Receptor-Transcriptional Intermediary Factor 2 (AR-TIF2) Antagonism High Content Imaging Assay for Ratio of Nucleoli Translocation and Cytoplasm (AID 2283999).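 Further: antagonists lower the DHT-driven ratio of nucleolar to cytoplasmic red signal.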 The gist of the method: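 Read-out is the ratio of nucleolar to cytoplasmic AR-RFP fluorescence, imaged by high-content microscopy in U2OS cells coexpressing TIF2-GFP. Single-point 20 uM screen, triplicate confirmation, then 0.195–50 uM dose response; activity referenced to DHT baseline.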

Assay [8] addresses PGR (gene 5241) (UniProt P06401). In words: TOX21_PR_LUC_Followup_Agonist: Tox21 HEK293 Progesterone Receptor (PR) Agonism Luciferase Follow-Up Assay (AID 2283937; active means hit-call score of the fitted dose curve at least 0.9, where 1 is the maximum; inactive means score below 0.9). In outline: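 Luminescence read-out (ONE-Glo, 30 min at room temperature) of PR-driven luciferase in HEK293-PR-A-luc cells after 16 h compound exposure at 37C; gain of signal fitted relative to DMSO baseline.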
Assay [9] deals with Thyroid hormone receptor alpha (Rattus norvegicus) + Thyroid hormone receptor beta (Rattus norvegicus) (UniProt P18113+P63059). In words: TOX21_TR_LUC_GH3_Agonist_Followup: Tox21 GH3 Thyroid Hormone Receptor Agonism Luciferase Follow-Up Assay (AID 2283939). The gist of the method:
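Agonist-mode confirmatory run: 15 concentrations (5 nM to 92 uM final) on GH3 rat pituitary cells, 24 h at 37C/5% CO2, T3 as positive control. Luminescence read with ONE-Glo after 30 min.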

Assay [10] addresses THRA (gene 7067) (UniProt P10827). Briefly: TOX21_TRA_COA_Agonist_Followup_ratio: Tox21 Thyroid Hormone Receptor alpha Agonism through Coactivator Recruitment Follow-Up Assay, Ratio (AID 2283948; active means hit-call score of the fitted dose curve at least 0.9, where 1 is the maximum; inactive means score below 0.9). The gist of the method:
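Agonist-mode biochemical TR-FRET with TRα LBD and SRC-2 coactivator peptide; activity expressed as percent of T3 response over DMSO baseline.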

The target in assay [11] is THRB (gene 7068) (UniProt P10828). In words: TOX21_TRB_BLA_Agonist_Followup_ratio: Tox21 Thyroid Hormone Receptor beta Agonism Beta-lactamase (BLA) Follow-Up Assay, Ratio (AID 2283954). In outline: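 Agonist mode: compounds (11-point, triplicate) incubated 18 h with HEK293T cells carrying GAL4-DBD/human TRβ-LBD and UAS-β-lactamase. Blue/green (460/530 nm) FRET ratio read after 2 h CCF4-AM loading; CellTiter-Glo viability run in the same plates.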

Assay [12] in a line: TOX21_TRB_BLA_Agonist_Followup_viability: Viability Assessment in the Tox21 Thyroid Hormone Receptor beta Agonism Beta-lactamase (BLA) Follow-Up Assay (AID 2283956). In outline:
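Viability was read as CellTiter-Glo luminescence in the same wells as the TRb-bla agonist read-out. HEK293T GAL4-TRb LBD cells were treated for 18 h (37C, 5% CO2) at 11 concentrations in triplicate. Fits were bidirectional versus DMSO baseline.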

The target of assay [13] is THRB (gene 7068) (UniProt P10828). Briefly: TOX21_TRB_COA_Agonist_Followup_ratio: Tox21 Thyroid Hormone Receptor beta Agonism through Coactivator Recruitment Follow-Up Assay, Ratio (AID 2283963; active means hit-call score of the fitted dose curve at least 0.9, where 1 is the maximum; inactive means score below 0.9). In outline:
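Agonism is measured as coactivator recruitment in a purified-protein TR-FRET format, using GST-TRβ LBD at 5.0 nM, fluorescein-SRC-2 peptide at 200 nM and Tb-labeled anti-GST antibody at 2 nM. Values are 520:495 nm ratios relative to DMSO (0%) and T3 (100%).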

Assay [14] deals with Retinoic acid receptor RXR-alpha (Homo sapiens) (UniProt P19793). In words: TOX21_TR_RXR_BLA_Agonist_Followup_ratio: Tox21 Thyroid Hormone Receptor beta Retinoid X Receptor alpha (RXRa) Agonism Beta-lactamase (BLA) Follow-Up Assay, Ratio (AID 2283968). In outline: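 Read-out: blue/green (460:530 nm) FRET ratio from cleaved vs uncleaved CCF4 substrate, fitted for gain of signal relative to DMSO. Cells: HEK293T with RXRa-UAS-bla reporter; 16 h compound exposure, 11 concentrations, triplicate.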

Assay [15] in a line: CCTE_Simmons_MITO_max_resp_rate: CCTE's HepG2 Seahorse XF Respirometric Screening Assay at Maximal Respiratory State [uncoupled], Simmons Lab (AID 2284002; active means hit-call score of the fitted dose curve at least 0.9, where 1 is the maximum; inactive means score below 0.9). Particulars: actives raise or lower the signal. In outline: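 Uncoupled (FCCP) respiration of HepG2 cells served as the endpoint, with measurements at 6-minute intervals across a 72-minute run and compounds dosed at 7 concentrations up to 100 uM final.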

A short description of assay [16]: CCTE_Simmons_MITO_inhib_resp_rate: CCTE's HepG2 Seahorse XF Respirometric Screening Assay at Inhibited Respiratory State [full ETC block], Simmons Lab (AID 2284006; active means hit-call score of the fitted dose curve at least 0.9, where 1 is the maximum; inactive means score below 0.9). Particulars: actives raise or lower the signal. The gist of the method: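 OCR read-out in the inhibited phase following rotenone/antimycin A, after compound and FCCP injections, in HepG2 cells. Seven concentrations (125 nM to 100 uM final), three biological replicates, 6-min cycles over 72 min; DMSO baseline.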

The nature of assay [17]: CCTE_Simmons_MITO_viability: CellTiter-Glo Viability Assessment for CCTE's HepG2 Seahorse XF Respirometric Screening Assay [post-hoc], Simmons Lab (AID 2284007). In outline: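 Luciferase-coupled ATP luminescence, single endpoint. HepG2, post-respirometry. Compound 125 nM–100 uM final, 7 conc., 90 min. n=3 biological, technical singles. DMSO vehicle/baseline; dichlone 10 nM–100 uM, 8 conc., as positive control.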
(Cellular ATP, detected with luciferase, serves as a proxy for viable cell number.)

The nature of assay [18]: TOX21_TR_RXR_BLA_Agonist_Followup_viability: Viability Assessment in the Tox21 Thyroid Hormone Receptor beta Retinoid X Receptor alpha (RXRa) Agonism Beta-lactamase (BLA) Follow-Up Assay (AID 2283970). In outline: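 CellTiter-Glo ATP quantitation as viability read-out in RXRa-bla HEK293T cells (2,500/well, charcoal-stripped 2% FBS medium), 16h compound incubation at 37C. Loss of signal versus DMSO taken as cytotoxicity, analyzed by bidirectional curve fitting.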

The subject of assay [19] is DIO1 (gene 1733). Briefly: CCTE_GLTED_hDIO1: CCTE's human Deiodinase 1 (DIO1) Inhibition Assay, Great Lakes Toxicology and Ecology Division (GLTED) Lab (AID 2283987).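 Further: isolated human DIO1 enzyme in a cell-free setup rather than cells; enzyme activity read as free iodide liberated from substrate via Sandell-Kolthoff colorimetry.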 The gist of the method:
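Chemicals are tested on human DIO1 without cells for 3 h. Uninhibited enzyme frees iodide, which speeds cerium(IV) reduction by arsenic and is read by spectrophotometry.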

Inconclusive results are not listed. The source made the active and inactive calls. How the source made its calls, unless noted: active means hit-call score of the fitted dose curve at least 0.9, where 1 is the maximum; inconclusive means response in the unintended direction; inactive means score below 0.9.

Broadly, the AC50 is the midpoint of the concentration-response curve, whichever way the signal moves.

Chain of Thyroid hormone receptor alpha (Rattus norvegicus) + Thyroid hormone receptor beta (Rattus norvegicus) (P63059 whole entry, looked up): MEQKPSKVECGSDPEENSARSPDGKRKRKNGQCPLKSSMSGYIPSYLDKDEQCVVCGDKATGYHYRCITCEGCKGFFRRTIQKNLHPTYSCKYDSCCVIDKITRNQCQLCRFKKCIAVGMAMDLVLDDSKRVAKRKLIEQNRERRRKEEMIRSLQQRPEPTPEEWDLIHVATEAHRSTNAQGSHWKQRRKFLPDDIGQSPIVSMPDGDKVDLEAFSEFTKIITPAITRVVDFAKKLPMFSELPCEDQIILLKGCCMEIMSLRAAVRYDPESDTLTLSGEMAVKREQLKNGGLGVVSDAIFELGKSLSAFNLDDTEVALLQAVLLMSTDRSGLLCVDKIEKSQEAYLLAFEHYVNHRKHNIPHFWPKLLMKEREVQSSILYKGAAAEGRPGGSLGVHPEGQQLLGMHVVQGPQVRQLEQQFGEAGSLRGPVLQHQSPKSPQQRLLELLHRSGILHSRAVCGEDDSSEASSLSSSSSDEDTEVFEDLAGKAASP
Chain of Thyroid hormone receptor alpha (Rattus norvegicus) + Thyroid hormone receptor beta (Rattus norvegicus) (P18113 whole entry, looked up): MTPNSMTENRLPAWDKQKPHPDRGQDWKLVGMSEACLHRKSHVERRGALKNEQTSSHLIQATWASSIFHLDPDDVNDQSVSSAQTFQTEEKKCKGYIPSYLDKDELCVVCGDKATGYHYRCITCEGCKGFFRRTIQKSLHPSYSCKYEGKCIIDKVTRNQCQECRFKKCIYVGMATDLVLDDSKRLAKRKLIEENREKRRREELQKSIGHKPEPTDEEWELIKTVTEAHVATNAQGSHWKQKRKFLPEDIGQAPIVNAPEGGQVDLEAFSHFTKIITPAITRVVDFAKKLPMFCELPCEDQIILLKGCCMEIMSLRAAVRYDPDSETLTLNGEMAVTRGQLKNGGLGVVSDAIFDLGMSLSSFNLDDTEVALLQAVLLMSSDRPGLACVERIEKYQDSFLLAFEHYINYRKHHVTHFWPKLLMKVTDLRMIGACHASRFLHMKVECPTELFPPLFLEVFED
Chain of PGR (gene 5241) (P06401 whole entry, looked up): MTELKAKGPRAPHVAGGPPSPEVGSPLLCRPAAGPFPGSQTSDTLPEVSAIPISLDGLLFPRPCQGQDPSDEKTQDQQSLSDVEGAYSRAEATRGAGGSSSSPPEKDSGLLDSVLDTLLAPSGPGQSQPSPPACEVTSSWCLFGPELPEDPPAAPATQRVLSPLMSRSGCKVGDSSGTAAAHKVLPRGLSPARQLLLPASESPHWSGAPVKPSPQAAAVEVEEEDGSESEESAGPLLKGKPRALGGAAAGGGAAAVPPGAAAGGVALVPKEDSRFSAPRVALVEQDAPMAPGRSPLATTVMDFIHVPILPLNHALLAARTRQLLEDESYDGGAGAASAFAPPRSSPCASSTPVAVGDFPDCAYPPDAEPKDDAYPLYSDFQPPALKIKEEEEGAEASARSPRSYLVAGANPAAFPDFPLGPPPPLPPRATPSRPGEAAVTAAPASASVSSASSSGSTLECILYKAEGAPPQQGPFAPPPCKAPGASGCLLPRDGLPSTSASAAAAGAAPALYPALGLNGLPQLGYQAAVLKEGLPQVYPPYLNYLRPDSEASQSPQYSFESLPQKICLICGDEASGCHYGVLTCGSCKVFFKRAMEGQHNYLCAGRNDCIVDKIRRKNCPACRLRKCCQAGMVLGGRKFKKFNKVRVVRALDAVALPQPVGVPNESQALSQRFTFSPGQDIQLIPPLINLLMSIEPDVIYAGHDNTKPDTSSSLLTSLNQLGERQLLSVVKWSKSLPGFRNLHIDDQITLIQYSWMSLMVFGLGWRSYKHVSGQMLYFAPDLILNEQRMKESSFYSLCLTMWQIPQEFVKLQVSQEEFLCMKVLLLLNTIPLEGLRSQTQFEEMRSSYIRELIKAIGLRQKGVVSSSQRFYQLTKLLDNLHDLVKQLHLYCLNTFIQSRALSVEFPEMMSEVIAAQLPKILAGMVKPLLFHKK
Chain of THRB (gene 7068) (P10828 whole entry, looked up, the tested form may be a part): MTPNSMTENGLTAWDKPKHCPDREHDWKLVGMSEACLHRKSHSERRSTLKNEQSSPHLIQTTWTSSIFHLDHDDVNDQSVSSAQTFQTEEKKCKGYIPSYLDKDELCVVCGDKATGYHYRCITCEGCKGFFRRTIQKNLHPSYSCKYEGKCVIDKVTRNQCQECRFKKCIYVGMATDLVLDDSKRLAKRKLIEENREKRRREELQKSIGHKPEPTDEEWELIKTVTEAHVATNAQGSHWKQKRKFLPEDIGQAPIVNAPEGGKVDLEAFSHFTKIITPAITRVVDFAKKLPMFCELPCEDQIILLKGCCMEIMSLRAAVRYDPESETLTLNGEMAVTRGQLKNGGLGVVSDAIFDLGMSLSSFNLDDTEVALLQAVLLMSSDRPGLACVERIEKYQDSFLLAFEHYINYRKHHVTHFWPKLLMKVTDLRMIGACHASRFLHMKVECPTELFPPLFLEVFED
Chain of Nucleoli Translocation, AR (gene 367) (P10275 whole entry, looked up): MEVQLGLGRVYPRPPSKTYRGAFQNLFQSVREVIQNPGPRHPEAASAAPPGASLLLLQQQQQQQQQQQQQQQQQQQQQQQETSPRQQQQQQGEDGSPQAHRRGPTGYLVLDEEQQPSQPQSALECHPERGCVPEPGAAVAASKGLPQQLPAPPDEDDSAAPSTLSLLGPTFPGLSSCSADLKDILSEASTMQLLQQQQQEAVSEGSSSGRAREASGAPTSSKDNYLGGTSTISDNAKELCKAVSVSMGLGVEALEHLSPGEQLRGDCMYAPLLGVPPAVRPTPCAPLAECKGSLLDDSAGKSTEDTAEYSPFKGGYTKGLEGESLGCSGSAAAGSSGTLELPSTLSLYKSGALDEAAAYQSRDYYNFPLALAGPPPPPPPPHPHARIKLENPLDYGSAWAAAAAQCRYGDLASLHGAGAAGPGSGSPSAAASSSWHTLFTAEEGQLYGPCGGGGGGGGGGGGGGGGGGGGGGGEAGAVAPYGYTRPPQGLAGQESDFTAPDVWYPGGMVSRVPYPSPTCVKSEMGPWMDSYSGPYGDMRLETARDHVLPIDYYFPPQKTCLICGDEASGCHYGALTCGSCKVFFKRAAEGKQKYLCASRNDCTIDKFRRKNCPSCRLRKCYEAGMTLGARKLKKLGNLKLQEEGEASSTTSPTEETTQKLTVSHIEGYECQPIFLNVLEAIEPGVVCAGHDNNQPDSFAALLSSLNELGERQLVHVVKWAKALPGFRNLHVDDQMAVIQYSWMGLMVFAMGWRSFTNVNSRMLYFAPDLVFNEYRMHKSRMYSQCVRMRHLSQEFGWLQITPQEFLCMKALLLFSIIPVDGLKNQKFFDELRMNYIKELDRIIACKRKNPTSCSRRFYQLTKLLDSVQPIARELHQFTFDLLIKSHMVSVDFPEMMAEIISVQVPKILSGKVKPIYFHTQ
Chain of Ratio of Nucleoli Translocation and Cytoplasm, AR (gene 367) (P10275 whole entry, looked up): as above
Chain of THRA (gene 7067) (P10827 whole entry, looked up, the tested form may be a part): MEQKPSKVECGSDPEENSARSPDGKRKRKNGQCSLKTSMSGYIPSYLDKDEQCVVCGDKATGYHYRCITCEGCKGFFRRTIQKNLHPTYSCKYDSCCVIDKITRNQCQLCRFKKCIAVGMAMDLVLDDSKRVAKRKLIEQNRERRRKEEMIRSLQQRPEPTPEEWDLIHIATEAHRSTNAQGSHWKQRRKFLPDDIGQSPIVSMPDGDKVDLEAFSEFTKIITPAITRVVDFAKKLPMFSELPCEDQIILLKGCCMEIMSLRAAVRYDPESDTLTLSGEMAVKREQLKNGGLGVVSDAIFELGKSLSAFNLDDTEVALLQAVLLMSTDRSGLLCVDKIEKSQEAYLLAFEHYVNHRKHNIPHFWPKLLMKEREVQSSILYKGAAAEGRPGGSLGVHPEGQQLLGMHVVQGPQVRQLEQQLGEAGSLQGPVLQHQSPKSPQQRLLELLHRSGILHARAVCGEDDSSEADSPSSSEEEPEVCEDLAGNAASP
Chain of Retinoic acid receptor RXR-alpha (Homo sapiens) (P19793 whole entry, looked up): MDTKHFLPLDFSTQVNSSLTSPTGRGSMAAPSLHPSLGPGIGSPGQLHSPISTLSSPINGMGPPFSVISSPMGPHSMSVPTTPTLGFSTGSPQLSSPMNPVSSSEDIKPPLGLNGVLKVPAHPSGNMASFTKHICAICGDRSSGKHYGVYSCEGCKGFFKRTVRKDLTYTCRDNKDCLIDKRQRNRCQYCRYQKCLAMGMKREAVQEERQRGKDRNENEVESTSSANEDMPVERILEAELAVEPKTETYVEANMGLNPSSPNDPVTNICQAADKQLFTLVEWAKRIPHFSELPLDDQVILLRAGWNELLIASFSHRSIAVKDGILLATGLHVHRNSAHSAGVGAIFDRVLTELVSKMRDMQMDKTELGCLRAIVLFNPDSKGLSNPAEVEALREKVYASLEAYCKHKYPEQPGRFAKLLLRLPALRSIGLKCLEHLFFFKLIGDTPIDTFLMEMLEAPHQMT

As for `CC(O)(CS(=O)(=O)c1ccc(F)cc1)C(=O)Nc1ccc(C#N)c(C(F)(F)F)c1` (stereo not drawn), the AC50 in assay [1] is 6.97 µM (active).
With `O=[N+]([O-])c1ccc(Nc2ccccc2)cc1`, the AC50 in assay [1] was 12.8 µM (active). In addition, the molecule was called inactive in assay [2] and in [3].
For the molecule `O=C(N[C@H]1CN2CCC1CC2)c1ccc2c(c1)OCCO2`, the call in assay [4], in [5] and in assay [6] was inactive.
Consider `O=S(=O)(c1ccc(Cl)cc1)c1cc(Cl)c(Cl)cc1Cl`, for which the concentration at half-maximal activity (AC50) in [1] was 61 µM (active).
Take `OC(Cc1ccccc1Cl)(Cn1[nH]cnc1=S)C1(Cl)CC1` (stereo not drawn): the outcome in [4], in assay [5], in [7] and in assay [6] was inactive.
With `CC(=Cc1ccccc1)[N+](=O)[O-]`, the AC50 in [4] is 0.585 µM (active); in assay [7], 0.845 µM (active). Besides, the call in assay [5] and in assay [6] was inactive.
As to `CCCSP(=S)(OCC)Oc1ccc(Cl)cc1Cl` (stereo not drawn), in [1], the AC50 is 24.3 µM (active).
For the molecule `Cc1ccccc1OP(=O)(Oc1ccccc1C)Oc1ccccc1C`, the outcome in [8], in assay [1], in [2] and in assay [3] was inactive.
On to `O=C(Cl)OCCOCCOC(=O)Cl`, for which the outcome in assay [9], in assay [10], in assay [11], in assay [12], in [13] and in assay [14] was inactive.
On to `CC(C)(C1CCC(O)CC1)C1CCC(O)CC1` (stereo not drawn), for which the result in [1], in assay [2] and in [3] was inactive.
Take `COCCl`: the outcome in [4], in assay [5], in assay [7] and in assay [6] was inactive.
Turning to `Oc1cc(Cl)c(Cl)cc1Cl`, the AC50 in assay [15] is 75.4 µM (active). The call in assay [16] and in [17] was inactive.
Regarding `O=S1OC[C@@H]2[C@H](CO1)[C@]1(Cl)C(Cl)=C(Cl)[C@@]2(Cl)C1(Cl)Cl` (stereo partly drawn), the AC50 in assay [4] is 32.2 µM (active). The result in assay [7] was inactive.
Turning to `CC(C)CC(C)(c1ccc(O)cc1)c1ccc(O)cc1`, the molecule was called inactive in assay [8], in assay [2] and in assay [3]. Further, in assay [1], the AC50 was 12.2 µM (active).
Consider `CCCSP(=S)(OCC)Oc1ccc(SC)cc1` (stereo not drawn), for which the molecule was classed as inactive in assay [1].
In the case of `CC1(C)COP(Oc2ccccc2)OC1`, the outcome in [9], in [10], in assay [12], in [13], in assay [14] and in assay [18] was inactive.
With `CNC(=O)O/N=C/C(C)(C)S(C)(=O)=O`, the molecule was called inactive in assay [4], in assay [5], in assay [7] and in [6].
With `c1csc(-c2ccc(-c3cccs3)s2)c1`, the outcome in assay [9], in assay [10], in assay [11], in assay [12], in [13] and in assay [18] was inactive.
Consider `Nc1ccc(-c2ccccc2)cc1`, for which the molecule was called inactive in assay [1], in assay [2] and in assay [3].
Turning to `O=C(CCl)Nc1ccccc1`, the concentration at half-maximal activity (AC50) was 21.1 µM (active) in assay [19], 29 µM (active) in [4] and 26.3 µM (active) in assay [7]. The molecule was classed as inactive in [5] and in assay [6].
